test system: CHEK1; conditions: concentration: 1 μM, replicates: in singlicate; n = 1
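Note: KINOMEscan kinase panel screen.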

Row | SMILES | %Inh
1 | CCNc1nccc(-c2c(-c3ccc(F)cc3)ncn2C2CCN(C)CC2)n1 | 7%
2 | COC(=O)Nc1nc2cc(Oc3ccc(NC(=O)Nc4cccc(SC)c4)cc3)ccc2[nH]1.Cl [GW697999] | 2%
3 | Fc1cc(Cl)ccc1Nc1ccnc2cc(-c3ccc(CN4CCOCC4)o3)ccc12 [GW560109] | 12%
4 | NCCC(NC(=O)c1cc(Br)c(-c2ccnc3[nH]ccc23)s1)c1ccccc1.O=C(O)C(F)(F)F.O=C(O)C(F)(F)F (stereo not drawn) [GSK1307810] | 0%
5 | Cc1ccc(O)cc1Nc1ccnc2cc(-c3ccc(CN4CCCCC4)o3)ccc12 [GW557777] | 13%
6 | CCn1cnc2c(NCc3ccccc3)ncnc21 [SKF-96418] | 0%
7 | CN(c1ccc(F)c(NC(=O)c2cccc(OC(C)(C)C#N)c2Cl)c1)c1ccc2nc(NC(=O)C3CC3)sc2n1 | 0%
8 | Cn1cc(-c2ccc3c(c2)CCN3C(=O)Cc2cc(F)cc(F)c2F)c2c(N)ncnc21 [GSK2634140] | 9%
9 | CN(C)c1ncnc2nc[nH]c12 [SKF-31736] | 0%
10 | O=C(O)C(F)(F)F.O=c1[nH]ccc2nc(N[C@@H]3CCNC3)nc(Nc3ccc4c(c3)S(=O)(=O)CC4)c12 [GSK2181306] | 98.3%
11 | Cn1cc(-c2cnc(N)c3c(-c4ccc5c(c4)CCN5C(=O)Cc4ccccc4)csc23)cn1 [GSK2593074] | 9%
12 | Cc1ccc(NC(=O)c2ccc(Cl)c(Cl)c2)cc1-c1ccc(C(=O)Nc2ccncc2)cc1 [GSK1398460] | 22%

test system: CHEK2; conditions: concentration: 1 μM, replicates: in singlicate; n = 1

Row | SMILES | %Inh
13 | N#CC1(c2cccc(C(=O)Nc3cccc(Oc4ccc5nc(NC(=O)C6CC6)sc5n4)c3)c2)CC1 | 0%
14 | Cc1ccc(C)c(NC(=O)Nc2ccc(C)c(-c3ccc(C(=O)Nc4ccncc4)cc3)c2)c1 [GSK1398473] | 0%
15 | O=C(Nc1n[nH]c2nc(-c3ccccc3O)ccc12)C1CC1 [SB-711880] | 0%
16 | CCn1c(-c2nonc2N)nc2c(-c3ccccc3)ncc(OCCCN)c21.O=C(O)C(F)(F)F.O=C(O)C(F)(F)F [GSK260205] | 0%
17 | Cl.Cl.NC(CNC(=O)c1cc(Br)c(-c2ccnc3[nH]ccc23)s1)c1ccccc1 (stereo not drawn) [GSK1322949] | 46%
18 | CCOc1nccc(-c2c(-c3ccc(F)cc3)ncn2C2CCNCC2)n1 [SB-249175] | 16%
19 | COc1cccc2c(-c3ccncc3)c(-c3ccc(F)cc3)nn12 [GW468513] | 0%
20 | CC(C)c1nc(-c2cccc(NS(=O)(=O)c3c(F)cccc3F)c2)c(-c2ccnc(Nc3ccc(N4CCOCC4)nc3)n2)s1.Cl [GSK1723980] | 13%
21 | O=C(Nc1n[nH]c2cc(-c3cccs3)ccc12)C1CC1 [SB-731284] | 0%
22 | Cc1ccc(NC(=O)c2cccc(N3CCCCC3)c2)cc1-c1ccc(C(=O)NCC2CC2)cc1 [GSK1917008] | 0%
23 | Cl.O=C(Nc1ccc(Oc2ccc3[nH]c(NC(=O)c4ccco4)nc3c2)cc1)Nc1cc(C(F)(F)F)ccc1F [GW683134] | 0%
24 | Cn1cc(-c2ccc3c(c2)CCN3C(=O)Cc2cc(F)cc(C(F)(F)F)c2)c2c(N)ncnc21 [GSK2635225] | 0%
25 | COc1cc(Nc2nccc(N3CCC(NS(=O)(=O)c4ccc(NC(C)=O)cc4)CC3)n2)cc(OC)c1OC [GSK1379825] | 0%
26 | O=C1NC(=O)C(c2ccccc2Cl)=C1Nc1cccc(Cl)c1 [SB-342409] | 0%
27 | Cc1cc(-c2ccnc(Nc3cccc(C#N)c3)n2)cc(C)c1O [GSK1440913] | 0%
28 | CC(C)NCC(Cc1ccccc1)NC(=O)c1cc(Br)c(-c2ccnc3[nH]ccc23)s1.Cl.Cl (stereo not drawn) [GSK1383281] | 39%
29 | Nc1ncc(-c2ccc3nccc(-c4ccncc4)c3c2)cc1S(=O)(=O)N1CCCCC1 [GSK1693850] | 23%
30 | COc1cc(Nc2ccnc3cc(-c4ccncc4)ccc23)cc(OC)c1OC.Cl [GW494610] | 0%
31 | COC(=O)Nc1nc2ccc(Oc3ccc(NC(=O)Nc4cc(C(F)(F)F)ccc4F)cc3)cc2[nH]1.Cl [GW654607] | 16%
32 | c1ccc(Oc2ccc(Nc3ccnc4cc(-c5ccc(CN6CCCCC6)o5)ccc34)cc2)nc1 [GW567143] | 74%
33 | COc1cccc(CC(=O)N2CCc3cc(-c4cn(C)c5ncnc(N)c45)ccc32)c1 [GSK2608899] | 0%

Source: paper PMC5540273 (PLoS ONE, 2017)
